Assay outcomes (PubChem)
GPR151 activ = human GPR151 activation. PathHunter beta-arrestin GPR151 cells, luminescence. activation, % at 11.2 µM. Q8TDV0. AID 1508602. 650,000 compounds, 1% hits; in the data active = activation above about 4.9%
Target sequence (Q8TDV0 whole entry, looked up): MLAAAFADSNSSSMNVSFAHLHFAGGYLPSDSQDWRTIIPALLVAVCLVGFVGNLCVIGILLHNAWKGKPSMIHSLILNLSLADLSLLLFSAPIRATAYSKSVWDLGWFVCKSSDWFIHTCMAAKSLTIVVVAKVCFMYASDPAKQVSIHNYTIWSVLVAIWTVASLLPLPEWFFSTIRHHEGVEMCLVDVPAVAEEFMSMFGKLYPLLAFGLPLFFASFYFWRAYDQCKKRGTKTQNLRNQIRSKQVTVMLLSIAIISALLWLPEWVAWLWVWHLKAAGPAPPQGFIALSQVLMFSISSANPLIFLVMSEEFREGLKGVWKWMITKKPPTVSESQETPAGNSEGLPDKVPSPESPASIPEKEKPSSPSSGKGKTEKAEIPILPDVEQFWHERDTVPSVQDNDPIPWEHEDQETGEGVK
TEAD-YAP block = TEAD-YAP interaction inhibition; inhibition, % at 9.12 µM; 640,000 compounds, 1.4% hits; HEK-TIYL cells, TEAD-Gal4/YAP UAS-luciferase luminescence; in the data active = inhibition above about 32%
FBW7 activator = human FBW7 E3 ligase activation, primary screen; Q969H0; AlphaScreen FBW7–phospho-cyclin E peptide binding, activator screen; normalized activity (activation), % at 26.1 µM; 650,000 compounds, 0.13% hits; AID 1259310; in the data active = normalized activity above about 1.9%;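 also: purified mutant Fbw7 with reduced substrate affinity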
MITF primary = human MITF inhibition, primary screen | AlphaScreen MITF homodimerization, bead proximity signal | 650,000 compounds, 0.91% hits | O75030 | inhibition, % at 2.6 µM; in the data active = inhibition above about 50%
MITF inh conf = human MITF inhibition, confirmation; AID 1259372; shares compounds with MITF primary; inhibition, % at 2.6 µM; AlphaScreen MITF homodimerization, biotin/His-MITF beads; 4,700 compounds, 16% hits;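 active = inhibition above a cutoff derived from the DMSO control wells, cut at about 28% in these data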;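 also: inhibitors lower the bead chemiluminescence by keeping MITF from dimerizing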
AlphaScreen intf2 = optically interferes with AlphaScreen signal; shares compounds with MITF primary; LysRS AlphaScreen counterscreen, signal interference, triplicate; inhibition, % at 2.6 µM; 4,700 compounds, 7.6% hits;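 active = inhibition above a cutoff derived from the DMSO control wells, cut at about 30% in these data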
Hits are given with their value; 0 = inactive; - = not tested or not shown; ! = a repeat was not active. Sampled rows, rich in hits. Any-hit rate of the full collection: about 3.5%.

SMILES | GPR151 activ | TEAD-YAP block | FBW7 activator | MITF primary | MITF inh conf | AlphaScreen intf2
O=C(COc1ccc(F)cc1)Nc1nccs1 | 0 | 0 | 0 | 0 | - | -
c1ccc(CN2CCC(NCc3ccc(-n4ccnc4)cc3)CC2)cc1 | 0 | 0 | 0 | 51 | 0 | 0
O=C(C1CCC1)N1CCC(Cn2cnc3ccccc32)CC1 | 0 | 0 | 0 | 52.2 | 0 | 0
Cc1ccc(NC(=O)/C(=C/c2ccc(N(C)C)cc2)NC(=O)c2ccccc2F)cc1Cl | 0 | 0 | 0 | 0 | - | -
CC1CCc2c(sc3ncn4c(=O)n(CC(=O)N5CC(C)OC(C)C5)nc4c23)C1 (stereo not given) | 0 | 0 | 0 | 0 | - | -
COc1ccc(C(=O)Nc2ccc3c(c2)C(=O)Nc2ccc(C)cc2O3)cc1 | 0 | 0 | 0 | 0 | - | -
Cc1cc(C)n(CCNC2CCN(c3cccc(NC(=O)C4CC4)c3)CC2)n1 | 0 | 0 | 0 | 0 | - | -
CCCOC(=O)c1ccc(NC(=O)CSc2ccccc2)cc1 | 0 | 0 | 0 | 0 | - | -
CCN1/C(=C2/N=C(c3ccccc3)OC2=O)C=Cc2ccccc21 | 0 | 0 | 0 | 0 | - | -
COc1ccc(C(=O)N2CCN(Cc3ccco3)CC2)cc1 | 0 | 0 | 0 | 54.6 | 0 | 0
COc1ccc(NC(=O)c2cc(-c3cccc(O)c3)on2)cc1 | 0 | 0 | 0 | 0 | - | -
O=C(CC(Nc1ccc(F)cc1)C(=O)O)c1ccccc1 (stereo not given) | 0 | 0 | 0 | 0 | - | -
COC(=O)C1=C(C(=O)OC)SC(=C2C(=S)C(C)(C)N(C(=O)c3ccccc3)c3ccc(C)cc32)S1 | 0 | 0 | 0 | 0 | - | -
O=C(CNCCOCCO)N1c2ccccc2Sc2ccccc21 | 0 | 0 | 0 | 74 | 0 | 0
Clc1ccc(-n2ncnc2-c2cccc(Cl)c2Cl)cc1 | 0 | 0 | 0 | 0 | - | -
O=C(Nc1c2c(nn1-c1ccc(Cl)cc1)CSC2)c1cc([N+](=O)[O-])ccc1Cl | 0 | 0 | 0 | 0 | - | -
COc1ccccc1Cc1nc2ccccc2nc1SCC(=O)Nc1ccc(OC)c(OC)c1 | 0 | 0 | 0 | 73 | 0 | 0
COc1ccc(CN2CCN(Cc3ccc(OC)c(OC)c3)CC2)c(OC)c1 | 0 | 0 | 0 | 66.3 | 0 | 0
O=C(O)Cn1c2ccccc2c2ccccc21 | 0 | 0 | 0 | 0 | - | -
Cc1cc([N+](=O)[O-])ccc1N1CCN(C(=O)C(C)(C)C)CC1 | 0 | 0 | 0 | 0 | - | -
Cc1nc2c(c(C)nn2C(C)(C)C)c(C)c1CCC(=O)O | 0 | 0 | 0 | 0 | - | -
O=C(CSc1nc(NCc2ccco2)c2ccccc2n1)N1CCN(c2ccccc2)CC1 | 0 | 0 | 0 | 52 | 0 | 0
Nc1ccc(C(=O)OCC(=O)Nc2ccccc2)cc1[N+](=O)[O-] | 0 | 0 | 0 | 0 | - | -
CCCCOc1ccc(C(=O)Nc2nc(-c3ccc(OC)cc3OC)cs2)cc1 | 0 | 0 | 0 | 0 | - | -
COc1ccc(S(=O)(=O)N2CCCCC2C(=O)O)cc1 (stereo not given) | 0 | 0 | 0 | 68.3 | 0 | 0
SMILES | GPR151 activ | TEAD-YAP block | FBW7 activator | MITF primary | MITF inh conf | AlphaScreen intf2
CCCNC(=O)c1cc(-c2ccccn2)nc2ccccc12 | 0 | 0 | 0 | 0 | - | -
COc1ccc(-c2cc(C3CC3)nc(SCC(N)=O)c2C#N)cc1 | 0 | 0 | 0 | 51.5 | 0 | 0
CN1CCN(CCC(=O)N/N=C/c2ccc(O)cc2O)CC1 | 0 | 0 | 0 | 0 | - | -
CCOC(=O)C1=C(N)OC2=C(C(=O)CCC2)C1c1ccc(Cl)cc1 (stereo not given) | 0 | 0 | 0 | 89 | 0 | 0
CCC(C)N1CCN(C(=O)c2cc(OC)c(OC)c(OC)c2)CC1 (stereo not given) | 0 | 0 | 0 | 51 | 0 | 0
COc1ccc(OCC(=O)OCC(=O)COC(=O)COc2ccc(OC)cc2)cc1 | 0 | 0 | 0 | 77 | 0 | 0
OC(CNC1CCCC1)COCc1ccccc1Cl (stereo not given) | 0 | 0 | 0 | 0 | - | -
O=S(=O)(NNC(=S)NCC1CCCO1)c1cc(Cl)ccc1Cl (stereo not given) | 0 | 0 | 0 | 0 | - | -
COc1ccc([N+](=O)[O-])cc1N1C(=O)C2C3c4ccccc4C(C(C)=O)(c4ccccc43)C2C1=O (stereo not given) | 0 | 0 | 0 | 0 | - | -
CCOC(=O)C1=C(c2ccccc2)N(C)C(=O)NC1c1c(F)cccc1Cl (stereo not given) | 0 | 0 | 0 | 0 | - | -
COc1ccc(CCNc2ccnc(N3CCOCC3)n2)cc1 | 0 | 0 | 0 | 0 | - | -
O=C(Nc1nc2ccc(Cl)cc2s1)c1cccc2ccccc12 | 0 | 0 | 0 | 0 | - | -
